Data on 95 compounds can be found in PubChem BioAssay AID602141 (Sanford-Burnham Center for Chemical Genomics, 2011).

Several values for one entry are separate records, joined by “and”; a condition that tells them apart may be missing. Equal entries are not always repeated. The campaign covered roughly 360,000 compounds. About 1,300 (0.36%) were called active.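 How the source made its calls: active means corrected activity change at or below -50% at 5 µM; inactive means the rest.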 Only a selection was taken, and actives are over-represented in it overall.

This test can be described thus: KKLEB cell viability reduction – uHTS, fluorescence assay plates, cytotoxicity control for CF NF-kB inhibitor project, primary screen (AID 602141). Conditions: KKLEB CF airway cells viability, ATPlite luminescence, overnight; at 5 µM; stronger effect = lower value; cells stimulated with P. aeruginosa culture filtrate.
Consider `COc1ccc(/C=C/C(=O)NC(=S)N2CCCC(C(N)=O)C2)cc1` (stereo not given), for which the activity change (cytotoxicity) is -10.3% (inactive).

For `O=C(CC(O)(C(F)(F)F)C(F)(F)F)Nc1ccc(Cl)c(Cl)c1`, the activity change (cytotoxicity) was -59% (active).

On to `O=C(/C(=C/c1cccc(Cl)c1)c1nc2ccccc2[nH]1)c1ccccc1`, for which the activity change (cytotoxicity) is -62.2% (active).

As to `CC(Oc1ccc(F)cc1F)C(=O)/C=C/N(C)C` (stereo not given), the activity change (cytotoxicity) was 4.1% (inactive).

Consider `Cc1ccc(-c2cn3cc(C)ccc3n2)cc1`, for which the activity change (cytotoxicity) is -61.7% (active).

With `COc1cc(NS(=O)(=O)c2ccc(NC(=S)NC(=O)c3ccc(Br)cc3)cc2)ncn1`, the activity change (cytotoxicity) is 1% (inactive).

Regarding `COC(=O)c1ccc(C(=O)Nc2cc(Cl)ccc2Cl)cc1NC(=O)c1ccccc1C`, the activity change (cytotoxicity) is -62.7% (active).

As to `N#CC(=C1SC=CS1)c1nc(-c2ccccc2)cs1`, the activity change (cytotoxicity) is 9.6% (inactive).

Consider `Nc1ncnc2c1ncn2[C@@H]1O[C@H](C(=O)NS(=O)(=O)c2c(Cl)nc3sccn23)[C@@H](O)[C@H]1O`, for which the activity change (cytotoxicity) is -8.7% (inactive).

For the compound `O=C(Nc1nnc(Cc2ccc(Cl)cc2)s1)c1cccnc1`, the activity change (cytotoxicity) is -6% (inactive).

As to `CCOC(=O)c1c(C)[nH]c2c1-c1ccccc1C(=O)C2=O`, the activity change (cytotoxicity) was -91.6% (active).

In the case of `COc1ccc(-c2cc(C(F)(F)F)nc(S(C)(=O)=O)n2)cc1OC`, the activity change (cytotoxicity) was -78.4% (active).

As to `COc1ccccc1NC(=O)C1CCN(C(=O)c2ccc(C(C)(C)C)cc2)CC1`, the activity change (cytotoxicity) is 3.1% (inactive).

In the case of `COCCNC(=O)C1(C)CCCN(Cc2cccc(F)c2)C1` (stereo not given), the activity change (cytotoxicity) was 6.2% (inactive).

Take `CC(C[N+](C)(C)C)OC(N)=O` (stereo not given): the activity change (cytotoxicity) was -65.7% (active).

On to `Cc1ccc(S(=O)(=O)N(C)C)cc1NC(=O)CN1c2cccc3cccc(c23)S1(=O)=O`, for which the activity change (cytotoxicity) is -28.1% (inactive).

Turning to `CC(=O)Nc1cccc(-c2cc(NC=O)c3ncc(-c4ccc(F)c(Cl)c4)n3c2)c1`, the activity change (cytotoxicity) was 0.8% (inactive).

In the case of `Cc1c(NC(=O)Nc2cccc([N+](=O)[O-])c2)c(=O)n(-c2ccccc2)n1C`, the activity change (cytotoxicity) was 0% (inactive).

With `CCN(CC(=O)Nc1ccccc1C(F)(F)F)C(=O)C1CCN(C(=O)Nc2ccccc2)CC1`, the activity change (cytotoxicity) was -2.1% (inactive).

With `CC(=O)Nc1ccc(S(=O)(=O)N2CCn3cccc3C2C)cc1` (stereo not given), the activity change (cytotoxicity) was -3.5% (inactive).

As for `O=S(=O)(c1ccccc1)c1nc(Cc2ccccc2)oc1N1CCOCC1`, the activity change (cytotoxicity) was -0.9% (inactive).

For `Cn1c(SCC(=O)Nc2ccc(Br)cc2F)nnc1-c1ccco1`, the activity change (cytotoxicity) is -9.6% (inactive).

`CN(CC(=O)NCC(c1ccccc1)N1CCCC1)S(=O)(=O)c1ccc(Cl)cc1` (stereo not given): the activity change (cytotoxicity) was 16% (inactive).

Take `COc1ccc(C2=NO[C@@H]3C(=O)N(Cc4ccccc4)C(=O)[C@H]23)cc1OC`: the activity change (cytotoxicity) was -0.3% (inactive).

As for `COc1ccc(CN(C(=O)c2cccs2)c2nccs2)cc1OC`, the activity change (cytotoxicity) is 5.6% (inactive).

Turning to `Cc1ccccc1C(CC(=O)c1cccs1)C(C#N)C#N` (stereo not given), the activity change (cytotoxicity) is -51.2% (active).

Take `CCNC(=O)C1(C)CCCN(C(=O)c2ccc3ccccc3n2)C1` (stereo not given): the activity change (cytotoxicity) is -5.1% (inactive).

Regarding `Cc1noc(C)c1C(=O)OC(C)C(=O)Nc1ccc2c(c1)OCO2` (stereo not given), the activity change (cytotoxicity) was 1.3% (inactive).

As to `COc1ccc(-c2c(C#Cc3ccsc3)c3cc(-c4ccc(CN5CCOCC5)cc4)ccc3n2C)cc1`, the activity change (cytotoxicity) was -4.5% (inactive).

For the compound `O=C1CCCN1C(=O)COc1ccc([N+](=O)[O-])cc1`, the activity change (cytotoxicity) was -6.8% (inactive).

As for `S=C(NN=Cc1ccccn1)Nc1ccccn1`, the activity change (cytotoxicity) was -63.5% (active).

For the compound `CCOc1ccc(C(=O)NC(C(=O)NCc2ccccn2)C(C)C)cc1` (stereo not given), the activity change (cytotoxicity) is -1.5% (inactive).

Consider `CC1(C(=O)O)CCC(C(=O)Nc2ccc(Cl)c(Cl)c2)C1(C)C` (stereo not given), for which the activity change (cytotoxicity) was 3.1% (inactive).

Regarding `O=C(Nc1cccc2ccccc12)c1onc2c1CCCC2`, the activity change (cytotoxicity) is 5.7% (inactive).

Take `O=C(NC(Nc1nc2ccc([N+](=O)[O-])cc2s1)(C(F)(F)F)C(F)(F)F)c1ccccc1`: the activity change (cytotoxicity) was -70.6% (active).

Regarding `COc1cc(C(=O)N(C)Cc2cccc(OC)c2OC)ccc1OCC(=O)Nc1cccc(C(F)(F)F)c1`, the activity change (cytotoxicity) is 7.7% (inactive).

On to `O=C(NCC1CCCO1)c1ccccc1-c1nc(-c2ccccc2Cl)no1` (stereo not given), for which the activity change (cytotoxicity) is -12.9% (inactive).

For the compound `CN(C)c1ccc(C(=S)N2CCN(C(=S)Nc3ccc(Cl)cc3)CC2)cc1`, the activity change (cytotoxicity) is 5.1% (inactive).

Take `COc1ccc(C(=O)CCC(=O)Nc2cccnc2)c(OC)c1`: the activity change (cytotoxicity) is -8.9% (inactive).

Take `CCCCC(c1nnnn1CS(=O)(=O)c1ccc(C)cc1)N1CCC(C(N)=O)CC1` (stereo not given): the activity change (cytotoxicity) is -15% (inactive).

For `COc1ccc(C)cc1NC(=O)CCCN1C(=O)NC(C)(C)C1=O`, the activity change (cytotoxicity) was 9.3% (inactive).

Take `Cc1ccnc(SCC(=O)Nc2cccc(S(=O)(=O)N3CCOCC3)c2)n1`: the activity change (cytotoxicity) was 7.3% (inactive).

On to `Cn1c(CCNS(=O)(=O)c2ccc(F)cc2)nnc1SCc1cccnc1`, for which the activity change (cytotoxicity) was -4.1% (inactive).

In the case of `COC(=O)c1sc(-c2ccc(C(C)(C)C)cc2)cc1NC(=O)/C=C/C(=O)O`, the activity change (cytotoxicity) is -51.8% (active).

`CN(C)/C=C(/C(=O)c1ccc(Cl)c(Cl)c1)c1nnnn1-c1ccccc1`: the activity change (cytotoxicity) is 7.2% (inactive).

Regarding `Cc1ccc(/C=N/NC(=O)Cn2ccc(C(F)(F)F)n2)o1`, the activity change (cytotoxicity) is 10.5% (inactive).

Regarding `COc1cc(NC(=O)c2[nH]cnc2C(N)=O)cc(C(=O)Nc2cccc(C(F)(F)F)c2)c1`, the activity change (cytotoxicity) is -61.7% (active).

`CO[C@@H]1[C@@H](OC(N)=O)[C@@H](O)C(Oc2ccc3c(O)c(NC(=O)c4ccc(O)c(CC=C(C)C)c4)c(=O)oc3c2C)OC1(C)C` (stereo not given in full): the activity change (cytotoxicity) is 44.1% (inactive).

Regarding `Cc1c(CCO)c(=O)[nH]n1C(=O)c1c(F)cccc1F`, the activity change (cytotoxicity) was 1.8% (inactive).

Take `COc1cc(NC(=O)c2cncc(-c3ccc(C#N)cc3)c2)cc(C(=O)Nc2cccc(C(F)(F)F)c2)c1`: the activity change (cytotoxicity) is 7.5% (inactive) and 5.1% (inactive).

Turning to `O=C(O)Cc1ccc(NCc2ccccc2Cl)cc1`, the activity change (cytotoxicity) is 7.8% (inactive).

Regarding `CCCNC(=O)CCn1cc(-c2ccc(OC)cc2)nc1CCN`, the activity change (cytotoxicity) is 2.3% (inactive).

Turning to `Fc1ccc(OCc2nn3c(Cn4nnc5ccccc54)nnc3s2)cc1`, the activity change (cytotoxicity) was -11.4% (inactive).

Regarding `CC[C@]12c3[nH]c4cc(CCC(=O)N(C)C)ccc4c3CCN1C(=O)[C@@H](CC(=O)NCCCn1ccnc1)C[C@@H]2C(=O)N1CCN(C(=O)C2CC2)CC1`, the activity change (cytotoxicity) is 0.6% (inactive).

On to `COc1cc(SC)ccc1C(=O)Nc1nc(C)cs1`, for which the activity change (cytotoxicity) is -88.8% (active).

As for `O=C(NCCSc1ncc(-c2ccccc2)[nH]1)c1ccco1`, the activity change (cytotoxicity) is 0.1% (inactive).

For `CC(=O)Nc1ccc(NC(=O)CC2CCCC2)cc1`, the activity change (cytotoxicity) was 6.6% (inactive).

In the case of `O=C(Nc1nnc(SCc2ccccc2Cl)s1)c1cccc([N+](=O)[O-])c1`, the activity change (cytotoxicity) is -35.3% (inactive).

Consider `O=C(NNC(=O)c1ccc(-n2cncn2)c([N+](=O)[O-])c1)c1ccccc1`, for which the activity change (cytotoxicity) was 9.1% (inactive).

On to `O=C(NCCN1C(=O)S/C(=C\c2cccnc2)C1=O)c1ccc(S(=O)(=O)N2CCCC2)cc1`, for which the activity change (cytotoxicity) was -6.2% (inactive).

For `COc1c(C=O)c(CCN(C)C(=O)c2ccc(F)cc2)cc2c1OCO2`, the activity change (cytotoxicity) is -9% (inactive).

With `Cc1cccc(CS(=O)(=O)c2ncc(Cl)c(C(=O)Nc3ccc(F)cc3)n2)c1`, the activity change (cytotoxicity) was -15.9% (inactive).

As to `Cc1ccc(C=O)c([B-](F)(F)F)c1`, the activity change (cytotoxicity) was 7.5% (inactive).

`Cc1ccc(S(=O)(=O)N2CCCCC2)cc1NC(=O)CCNC(=O)c1ccccc1Cl`: the activity change (cytotoxicity) is 1.6% (inactive).

Take `COc1ccc(C(N)c2csc(NC(=O)Nc3cccc(C(F)(F)F)c3)n2)cc1` (stereo not given): the activity change (cytotoxicity) was -18.3% (inactive).

`CCc1nc2ccc(C(=O)N3CCC(O)(Cc4ccccc4)CC3)cn2c1N(C)C(=O)Cc1ccccc1`: the activity change (cytotoxicity) was -15.5% (inactive).

On to `CCCCN=C1C([N+](=O)[O-])=CC=C2C1=NC1(CCCCC1)N2O`, for which the activity change (cytotoxicity) was -4.3% (inactive).

`O=S(=O)(O)CCN1CCOCC1`: the activity change (cytotoxicity) is -2.1% (inactive).

Consider `COc1cccc(NC(=S)N(Cc2ccc(C)cc2)Cc2ccccn2)c1`, for which the activity change (cytotoxicity) is 2.6% (inactive).

As to `O=C(COC(=O)c1cccc(Br)c1)Nc1cccc2c1C(=O)c1ccccc1C2=O`, the activity change (cytotoxicity) was -17.2% (inactive).

Turning to `O=C(N/N=C/c1ccccn1)c1cccc(NC(=O)c2ccc(Cl)cc2)c1`, the activity change (cytotoxicity) is -1.1% (inactive).

`O=C(Nc1cccc([N+](=O)[O-])c1)N1CCc2ccccc2C1`: the activity change (cytotoxicity) was -12.4% (inactive).

Turning to `CCCn1nnc2sc3c(c2c1=O)CCC(C)C3` (stereo not given), the activity change (cytotoxicity) is -55.8% (active).

For `COc1ccc(NC(=O)C2Cc3c(-c4ccc5c(c4)OCO5)ccnc3O2)cn1` (stereo not given), the activity change (cytotoxicity) was -19.2% (inactive).

For `Cc1ccc2c(c1)N(C(=O)CCC(=O)N1CCc3ccccc3C1)CCO2`, the activity change (cytotoxicity) is -2.8% (inactive).

As for `O=C(Nc1nnc(-c2ccc(F)cc2)s1)c1c(F)cccc1Cl`, the activity change (cytotoxicity) is 7.4% (inactive).

As to `O=C(c1ccc2c(c1)OCO2)N1CCNc2ccccc2C1`, the activity change (cytotoxicity) was 4.7% (inactive).

Regarding `O=C(Nc1ccc(Br)cc1)c1cc(S(=O)(=O)Nc2ccccn2)ccc1Cl`, the activity change (cytotoxicity) was -6.3% (inactive).

For `O=C(NC1=CC(=O)c2ccccc2C1=O)c1ccccc1`, the activity change (cytotoxicity) is -97.9% (active).

With `CCOc1ccc(NC(=O)COC(=O)C2CCC(=O)N2)c([N+](=O)[O-])c1` (stereo not given), the activity change (cytotoxicity) was -7.5% (inactive).

Turning to `COc1ccc(C2CC(=O)C=C(NCC3CCCO3)C2)cc1` (stereo not given), the activity change (cytotoxicity) was 0% (inactive).

Turning to `Fc1ccc(-c2ccc(CNCc3ccccn3)o2)cc1Cl`, the activity change (cytotoxicity) was 5.4% (inactive).

In the case of `CN(c1ccc2nc3ccccc3c(=O)n2n1)C1CCCCC1`, the activity change (cytotoxicity) was -54.1% (active).

Consider `O=C(C=CC(=O)Nc1ccc(F)cc1F)Nc1ccc(F)cc1F`, for which the activity change (cytotoxicity) is -11% (inactive).

For `CN(CC(=O)Nc1ccc(S(=O)(=O)N2CCCC2)cc1)Cc1ccc(Cl)c(Cl)c1`, the activity change (cytotoxicity) was -2.3% (inactive).

`Cc1cc(C)cc(-c2nnc(SCC(=O)NC3CC3)o2)c1`: the activity change (cytotoxicity) was 8.4% (inactive).

Take `CS/C(=C\[N+](=O)[O-])Nc1ccc(C)cc1`: the activity change (cytotoxicity) is -4.4% (inactive).

Take `CCCc1ccc(OCCNC(=O)c2ccccc2Br)cc1`: the activity change (cytotoxicity) was -6.1% (inactive).

In the case of `CCCSc1nsc(N)n1`, the activity change (cytotoxicity) is -4.9% (inactive).

`Clc1ccc(-c2cc(-c3ccccn3)on2)c(Cl)c1`: the activity change (cytotoxicity) was -62.1% (active).

On to `O=C(Nc1ccc(S(=O)(=O)N2CCCCCC2)cc1)c1c(F)cccc1F`, for which the activity change (cytotoxicity) was 5.1% (inactive).

Regarding `O=C(NCCCN1CCCCC1)C1CC(=O)N(CCc2ccccc2)C1` (stereo not given), the activity change (cytotoxicity) was -3.7% (inactive).

In the case of `CC(=O)NC(c1cccc(F)c1)c1nc(-c2cccc(F)c2)cs1` (stereo not given), the activity change (cytotoxicity) was -3.6% (inactive).

In the case of `CC(C)N(Cc1nc(-c2ccc3c(c2)OCO3)no1)CC1CCC(=O)N1` (stereo not given), the activity change (cytotoxicity) was 7.7% (inactive).

For `CCn1c(SCC(=O)Nc2ccc(Br)cc2)nc2sc3c(c2c1=O)CCN(C)C3`, the activity change (cytotoxicity) is 9.6% (inactive).
